Mdm2 MdmX PPI: disrupts the human Mdm2-MdmX interaction | O15151+Q00987 | SaOS-2 split-luciferase Mdm2/MdmX complementation, luminescence | inhibition, % at 8 µM | hit rate 3% among 330,000 | AID 485346;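 active means inhibition of at least 50% at 8 µM in the primary screen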
Target sequence (O15151 whole entry, looked up): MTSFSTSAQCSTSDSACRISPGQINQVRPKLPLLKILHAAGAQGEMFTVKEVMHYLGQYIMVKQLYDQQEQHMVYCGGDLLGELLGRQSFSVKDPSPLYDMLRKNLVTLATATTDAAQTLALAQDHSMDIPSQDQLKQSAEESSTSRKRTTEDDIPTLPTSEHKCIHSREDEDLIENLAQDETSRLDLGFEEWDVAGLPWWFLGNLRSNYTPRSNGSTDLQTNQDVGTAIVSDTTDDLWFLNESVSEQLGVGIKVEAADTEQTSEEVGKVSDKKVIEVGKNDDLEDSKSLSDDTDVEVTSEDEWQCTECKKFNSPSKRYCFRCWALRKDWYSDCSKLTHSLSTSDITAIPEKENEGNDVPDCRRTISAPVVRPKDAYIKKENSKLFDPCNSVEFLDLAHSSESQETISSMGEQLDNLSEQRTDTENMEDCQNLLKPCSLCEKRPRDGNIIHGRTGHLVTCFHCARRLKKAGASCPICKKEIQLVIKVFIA
Target sequence (Q00987 whole entry, looked up): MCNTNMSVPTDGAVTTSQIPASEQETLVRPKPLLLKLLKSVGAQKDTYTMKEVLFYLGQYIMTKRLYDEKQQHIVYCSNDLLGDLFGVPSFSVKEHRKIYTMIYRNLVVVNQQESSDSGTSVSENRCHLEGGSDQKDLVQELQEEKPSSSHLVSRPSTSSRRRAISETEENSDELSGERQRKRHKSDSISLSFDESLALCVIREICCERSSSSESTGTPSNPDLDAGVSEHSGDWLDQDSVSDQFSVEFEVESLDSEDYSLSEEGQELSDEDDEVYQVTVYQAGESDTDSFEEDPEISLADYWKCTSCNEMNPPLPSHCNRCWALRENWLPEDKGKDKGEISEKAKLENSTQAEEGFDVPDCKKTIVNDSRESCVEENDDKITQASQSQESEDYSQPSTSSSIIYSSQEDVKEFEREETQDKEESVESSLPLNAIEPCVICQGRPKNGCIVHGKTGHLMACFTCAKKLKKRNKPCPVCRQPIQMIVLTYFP
Calb FLC: C. albicans growth modulation with fluconazole. C. albicans CaCi-2 (fluconazole-resistant clinical isolate) + fluconazole, Alamar Blue growth, 48 h. growth inhibition, % (no concentration beside the values). hit rate 0.57% among 300,000. AID 1979;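 active means growth inhibition above about 58% in most replicates, limit read from the data, passing the limit was not always enough; inconclusive means exactly half the replicates above a set limit; inactive means most replicates below a set limit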;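 further: all wells also contain fluconazole at 8 µg/ml as a sub-toxic cotreatment; 0% = median of DMSO wells and 100% = median of geldanamycin control wells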
CSC inhib: cancer stem cell inhibition; inhibition, % at 7.5 µM; AID 2717; cancer stem cell-like cells viability, luminescence; hit rate 1.1% among 300,000; in the data active means inhibition above about 75%; inconclusive means no clear call, values can overlap the other calls; tested in HMLE shEcad cells
Beta apoptosis: beta cell apoptosis inhibition | INS-1E cytokine-induced death, ATP luminescence, 48 h; percent of positive-control rescue, neutral wells zero | protection from apoptosis, % (no concentration beside the values) | hit rate 0.8% among 300,000 | AID 435005;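 active means Every replicate reaches about 75%, or at least half do and their mean reaches it too, limit read from the data; inconclusive means At least half of replicates reach the limit but their mean does not; inactive means Under half of replicates reach the limit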;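 further: 0% = cytokine-treated negative control wells and 100% = positive control rescue; higher means more ATP so stronger rescue from cytokine killing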
MPTP inh: blocks calcium-induced mitochondrial swelling | AID 602449 | hit rate 1.4% among 360,000 | inhibition, % at 10 µM | isolated mouse mitochondria, Ca2+ swelling absorbance, 30 min;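 active means inhibition of 50% or more, scaled per plate between neutral and stimulator controls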;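 further: 0% = DMSO wells given calcium and 100% = 1 mM EGTA wells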
Mdm2 MdmX conf: confirmation of human Mdm2/MdmX interaction inhibitors; AID 489028; hit rate 55% among 10,000; shares compounds with Mdm2 MdmX PPI; Mdm2-MdmX binding, luminescent assay; inhibition, % at 8 µM; in the data active means inhibition above about 40%
Full FLuc ctr: counter-screen for Mdm2/MdmX inhibitors: full-length luciferase; shares compounds with Mdm2 MdmX PPI; SaOS-2 full-length luciferase counterscreen, luminescence; inhibition, % at 8 µM; hit rate 77% among 6,200; AID 504607;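 active means mean inhibition at 8 µM reaching about 37%, which flags the compound as non-specific, limit read from the data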;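 further: p53-null SaOS-2 cells with luciferase driven by a doxycycline-inducible promoter; compound on cells about two nights before reading with doxycycline added after day one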
* hit, by the source's call; ? = inconclusive; · = not tested or not shown. Shown are actives, neighbours in structure and some others; about 4.8% of the full set was active somewhere.

SMILES	Mdm2 MdmX PPI	Calb FLC	CSC inhib	Beta apoptosis	MPTP inh	Mdm2 MdmX conf	Full FLuc ctr
CCOC(=O)C(C)CC(C)C(=O)N1CCOCCOCCN(C(=O)C(C)CC(C)C(=O)OCC)CCOCC1 (configuration not stated)	10.0	-1.2	·	6.1	-1.4	·	·
Cc1ccccc1NC(=S)NC(NC(=O)c1ccco1)C(Cl)(Cl)Cl (configuration not stated)	23.7	10.4	5.3	-2.8	3.7	·	·
O=C(NC1CCN(Cc2ccccc2)CC1)c1[nH]c(C(F)(F)F)nc1-c1ccccc1	·	·	·	·	-0.4	·	·
O=[N+]([O-])c1ccc2nc(Cl)nc(-c3ccccc3)c2c1	96.3*	-1.9	-10.9	2.7	1.1	66.0*	53.9*
COC(=O)[C@@]12C[C@@H](CC(=O)N3CCOCC3)C(=O)N(Cc3cccc4ccccc34)C1=CCC(C)(C)C2	·	·	·	·	1.7	·	·
CCC(CC)c1nnc(NC(=O)CCNC(=O)c2ccccc2Cl)s1	18.0	-6.0	-7.4	-5.9	2.3	·	·
COCCCn1c(SCC(=O)O)nc2cc(OC)c(OC)cc2c1=N	-5.9	4.2	-6.8	·	-1.7	·	·
CCCN1C(=O)C(=O)N(CC(=O)N2c3ccccc3NC(=O)CC2C)C1=O (configuration not stated)	·	·	·	·	0.1	·	·
CCCCC(=NCCc1c(C)[nH]c2ccccc12)C1=C(O)CC(c2ccccc2)CC1=O (configuration not stated)	57.4*	-3.1	66.8	9.7	-0.9	44.5*	59.2*
COC(=O)c1c(N)sc(C(=O)NCCc2ccccc2)c1C	64.6*	50.9	25.0	8.1	2.2	59.4*	73.1*
CCOC(=O)c1c(-c2cccc([N+](=O)[O-])c2)cn2ccccc12	21.8	29.2	-23.7	-3.5	-0.5	·	·
CCc1ccc(/C=C2\SC(=S)N(CCCC(=O)Nc3ccccn3)C2=O)cc1	85.1*	-3.3	6.2	-6.5	-3.5	72.8*	52.7*
O=C(Nc1cccc(C(F)(F)F)c1)N(Cc1ccc(Cl)cc1)CC(O)C(F)(F)F (configuration not stated)	66.9*	8.3	54.9	6.0	8.7	4.4	·
Cc1[nH]n2c(=O)cc(-c3ccc([N+](=O)[O-])cc3)nc2c1-c1ccccc1	65.9*	-1.4	-8.8	2.7	3.6	66.5*	39.2*
O=C1C=C(Nc2cccc3cccnc23)c2ccccc2C1=O	63.2*	100.6*	58.0	-6.0	0.2	56.8*	70.0*
O=S(=O)(c1ccccc1)c1ncc(C(F)(F)F)cc1Cl	60.7*	-4.9	·	·	-1.0	31.8	·
Cc1cc(C)nc(NCCCc2ccccc2)n1	-20.4	-28.7	0.2	-0.9	-1.6	·	·
COC(=O)c1cc(=O)n(Cc2ccco2)c(=Nc2ccc(F)cc2)s1	58.2*	4.0	61.8	-14.4	2.9	30.2	·
Cc1cc(C(=O)O/N=C(\N)c2ccc(C(C)(C)C)cc2)no1	-102.8	3.7	9.5	2.9	-1.3	·	·
CC1=CC(=O)C=C(C)C1=NOc1ccccc1[N+](=O)[O-]	72.3*	0.0	-16.0	0.3	1.0	13.7	·
O=C(COC(=O)Cc1cccc(C(F)(F)F)c1)NC(=O)NC1CCCC1	-10.0	·	-16.0	-6.7	-0.6	·	·
O=C(Nc1ccc2c(c1)OCO2)c1ccc2nc([C@@H]3O[C@H](CO)[C@H](O)[C@H](O)[C@H]3O)[nH]c2c1	·	·	·	·	0.0	·	·
Cc1ccc(/C=C2\SC(=S)N(CCCC(=O)Nc3cccnc3)C2=O)cc1	91.7*	-3.1	0.4	·	13.4	72.5*	4.6
O=S(=O)(NCCN1CCOCC1)c1ccc2ccccc2c1	-3.6	·	-12.8	1.3	-0.9	·	·
CS(=O)(=O)c1ccc(C(=O)OCC(=O)NC(=O)C2COc3ccccc3O2)cc1[N+](=O)[O-] (configuration not stated)	51.1*	·	10.6	-42.5	-0.4	25.9	·
SMILES	Mdm2 MdmX PPI	Calb FLC	CSC inhib	Beta apoptosis	MPTP inh	Mdm2 MdmX conf	Full FLuc ctr
COc1ccc(NC(=O)Cc2nnc(SCC(=O)NC3=NCCS3)n2C)cc1	-9.6	-2.7	-6.8	-26.7	0.1	·	·
COc1ccc(-c2csc(NC(=S)NC(=O)c3ccc4ccccc4c3)n2)cc1OC	78.0*	-2.2	37.3	15.4	0.9	10.6	·
COc1ccc2sc(N(CCN(C)C)C(=O)/C=C/c3cccs3)nc2c1	45.7	-7.6	24.8	-4.0	3.4	·	·
COc1ccc(-c2cc(C)no2)cc1S(=O)(=O)NCC1CCN(Cc2cc(C)ccc2C)CC1	60.9*	1.2	13.9	-5.7	2.6	21.7	·
O=C(C1=C[C@H](C2CCCCC2)C[C@H](OCc2ccc(CO)cc2)O1)N1CCN(Cc2ccc3c(c2)OCO3)CC1	52.0*	19.4	43.1	·	0.2	24.1	·
O=C1NC[C@@H](CCCCN2C[C@H](Cc3ccc(O)cc3)N(CCc3ccccc3)C(=O)C2=O)N(Cc2ccccc2)C1=O	·	·	·	·	-0.1	·	·
COc1ccccc1C(=O)NNC(=S)NC(=O)c1cccs1	62.7*	47.4	3.1	15.3	1.8	35.4	·
CN(C)CCCNC(=O)C[C@H]1C[C@H](C(=O)N2CCCCC2)[C@@]2(CCc3ccccc3)c3[nH]c4cc(-c5ccco5)ccc4c3CCN2C1=O	59.3*	·	·	·	-0.5	52.5*	44.5*
COc1ccc(C(=O)c2[nH]c(N)c(C(=O)NCCc3c[nH]c4ccccc34)c2-c2ccc(Cl)c(F)c2)cc1	·	·	·	·	1.7	·	·
CCOC(=O)C1=C(C)N=c2s/c(=C3/C(=O)Nc4ccccc43)c(=O)n2C1c1ccc(C)cc1 (configuration not stated)	70.3*	-1.1	2.5	0.0	-0.6	13.3	·
O=C(NC1CCCCC1)C(c1ccc(C(F)(F)F)cc1)n1c(=O)c(-c2ccco2)nc2ccccc21 (configuration not stated)	·	·	·	·	-1.7	·	·
CN(C(=O)COC(=O)c1ccc(S(=O)(=O)N2CCCCCC2)cc1)c1ccccc1	·	·	·	·	-1.5	·	·
O=C(CCc1ccccc1)NC(c1cccs1)c1cc(Cl)c2cccnc2c1O (configuration not stated)	·	?	·	·	10.3	·	·
COc1ccc(Nc2nc(N3CCOCC3)nc(N3CCOCC3)n2)cc1Cl	61.1*	-5.7	4.1	·	-0.1	22.1	·
Cc1oc2cc(O)cc(C)c2c(=O)c1-c1cnn(-c2ccccc2)c1	57.8*	-3.3	27.7	5.4	-0.7	23.7	·
Cc1cccc(Oc2sc(C(=O)c3ccccc3)c(N)c2C#N)c1	58.1*	1.5	20.4	-6.4	1.3	33.2	42.0*
Cc1ccc(-c2csc(NC(=O)C[n+]3cc(-c4ccc(C)cc4)n4c3CCC4)n2)cc1	55.8*	24.3	9.3	11.0	1.7	12.2	·
O=C(Nc1ccccc1F)Nc1ccccc1F	-47.4	-27.4	11.2	11.1	1.3	·	·
Cc1[nH]c2ccc(C(=O)N3CCN(c4ccccc4Cl)CC3)cc2c1C	28.3	·	51.5	-5.0	-0.3	·	·
CC(C)CC(OC(=O)c1ccc(Cl)nc1)C(=O)NC1CCCC1 (configuration not stated)	8.6	1.6	-5.4	-8.0	0.0	·	·

Compound activity (PubChem BioAssay)
